From the supplement of paper PMC4466140

target: AgAbp1; assay: SPOT peptide array binding signal intensity (averaged, normalized) (arbitrary units (background-subtracted, floor 0; scale differs between SH3 domains)); higher = stronger binding of the SH3 domain to the peptide
Summary of the method: (§1)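 Spot intensities were captured after detection with anti-GST antibody, an HRP-linked anti-mouse secondary and luminol, and quantified with Genespotter. The probes were GST-fused SH3 domains from four yeast species, produced in E. coli BL21(DE3), purified on glutathione Sepharose and incubated at 10 μg/ml overnight at 4°C on cellulose-bound synthetic 15-mer peptides with cysteines replaced by serines. Binding signal is the normalized, background-subtracted spot intensity averaged over replicates, and its arbitrary units differ between domains.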

Binder | SPOT peptide array binding signal intensity
VAPPPLPNRQLPNLD | 1.5

target: AgBbc1; assay: as above
Summary of the method: as §1

Binder | SPOT peptide array binding signal intensity
VAPPPLPNRQLPNLD | 45.5

target: AgBem1-D1; assay: as above
Summary of the method: as §1

Binder | SPOT peptide array binding signal intensity
VAPPPLPNRQLPNLD | 16

target: AgBzz1-D1; assay: as above
Summary of the method: as §1

Binder | SPOT peptide array binding signal intensity
VAPPPLPNRQLPNLD | 3

target: AgBzz1-D2; assay: as above
Summary of the method: as §1

Binder | SPOT peptide array binding signal intensity
VAPPPLPNRQLPNLD | ≤ 0

target: AgCyk3; assay: as above
Summary of the method: as §1

Binder | SPOT peptide array binding signal intensity
VAPPPLPNRQLPNLD | ≤ 0

target: AgFus1; assay: as above
Summary of the method: as §1

Binder | SPOT peptide array binding signal intensity
VAPPPLPNRQLPNLD | ≤ 0

target: AgHof1; assay: as above
Summary of the method: as §1

Binder | SPOT peptide array binding signal intensity
VAPPPLPNRQLPNLD | 247

target: AgHse1; assay: as above
Summary of the method: as §1

Binder | SPOT peptide array binding signal intensity
VAPPPLPNRQLPNLD | 51

target: AgLsb1; assay: as above
Summary of the method: as §1

Binder | SPOT peptide array binding signal intensity
VAPPPLPNRQLPNLD | 693

target: AgLsb4; assay: as above
Summary of the method: as §1

Binder | SPOT peptide array binding signal intensity
VAPPPLPNRQLPNLD | 5100

target: AgMyo5; assay: as above
Summary of the method: as §1

Binder | SPOT peptide array binding signal intensity
VAPPPLPNRQLPNLD | 364

target: AgNbp2; assay: as above
Summary of the method: as §1

Binder | SPOT peptide array binding signal intensity
VAPPPLPNRQLPNLD | ≤ 0

target: AgRvs167; assay: as above
Summary of the method: as §1

Binder | SPOT peptide array binding signal intensity
VAPPPLPNRQLPNLD | 952

target: AgSho1; assay: as above
Summary of the method: as §1

Binder | SPOT peptide array binding signal intensity
VAPPPLPNRQLPNLD | ≤ 0

target: AgSla1-D1-D2; assay: as above
Summary of the method: as §1

Binder | SPOT peptide array binding signal intensity
VAPPPLPNRQLPNLD | 1.5

target: AgSla1-D3; assay: as above
Summary of the method: as §1

Binder | SPOT peptide array binding signal intensity
VAPPPLPNRQLPNLD | ≤ 0

target: CaAbp1-D1; assay: as above
Summary of the method: as §1

Binder | SPOT peptide array binding signal intensity
VAPPPLPNRQLPNLD | ≤ 0

target: CaAbp1-D2; assay: as above
Summary of the method: as §1

Binder | SPOT peptide array binding signal intensity
VAPPPLPNRQLPNLD | 5

target: CaBbc1; assay: as above
Summary of the method: as §1

Binder | SPOT peptide array binding signal intensity
VAPPPLPNRQLPNLD | 252

target: CaBem1-D1; assay: as above
Summary of the method: as §1

Binder | SPOT peptide array binding signal intensity
VAPPPLPNRQLPNLD | ≤ 0

target: CaBzz1-D1; assay: as above
Summary of the method: as §1

Binder | SPOT peptide array binding signal intensity
VAPPPLPNRQLPNLD | 14

target: CaBzz1-D2; assay: as above
Summary of the method: as §1

Binder | SPOT peptide array binding signal intensity
VAPPPLPNRQLPNLD | 4

target: CaCyk3; assay: as above
Summary of the method: as §1

Binder | SPOT peptide array binding signal intensity
VAPPPLPNRQLPNLD | 1

target: CaFus1; assay: as above
Summary of the method: as §1

Binder | SPOT peptide array binding signal intensity
VAPPPLPNRQLPNLD | ≤ 0

target: CaHof1; assay: as above
Summary of the method: as §1

Binder | SPOT peptide array binding signal intensity
VAPPPLPNRQLPNLD | 2

target: CaHse1; assay: as above
Summary of the method: as §1

Binder | SPOT peptide array binding signal intensity
VAPPPLPNRQLPNLD | 569

target: CaLsb1; assay: as above
Summary of the method: as §1

Binder | SPOT peptide array binding signal intensity
VAPPPLPNRQLPNLD | 3.25

target: CaLsb4; assay: as above
Summary of the method: as §1

Binder | SPOT peptide array binding signal intensity
VAPPPLPNRQLPNLD | 4840

target: CaMyo5; assay: as above
Summary of the method: as §1

Binder | SPOT peptide array binding signal intensity
VAPPPLPNRQLPNLD | 2.5

target: CaNbp2; assay: as above
Summary of the method: as §1

Binder | SPOT peptide array binding signal intensity
VAPPPLPNRQLPNLD | 28.5

target: CaRvs167; assay: as above
Summary of the method: as §1

Binder | SPOT peptide array binding signal intensity
VAPPPLPNRQLPNLD | 3100

target: CaRvs167-3; assay: as above
Summary of the method: as §1

Binder | SPOT peptide array binding signal intensity
VAPPPLPNRQLPNLD | ≤ 0

target: CaSho1; assay: as above
Summary of the method: as §1

Binder | SPOT peptide array binding signal intensity
VAPPPLPNRQLPNLD | ≤ 0

target: CaSla1-D1-D2; assay: as above
Summary of the method: as §1

Binder | SPOT peptide array binding signal intensity
VAPPPLPNRQLPNLD | ≤ 0

target: CaSla1-D3; assay: as above
Summary of the method: as §1

Binder | SPOT peptide array binding signal intensity
VAPPPLPNRQLPNLD | ≤ 0

target: ScAbp1; assay: as above
Summary of the method: as §1

Binder | SPOT peptide array binding signal intensity
VAPPPLPNRQLPNLD | 2

target: ScBbc1; assay: as above
Summary of the method: as §1

Binder | SPOT peptide array binding signal intensity
VAPPPLPNRQLPNLD | ≤ 0

target: ScBem1-D1; assay: as above
Summary of the method: as §1

Binder | SPOT peptide array binding signal intensity
VAPPPLPNRQLPNLD | ≤ 0

target: ScBzz1-D1; assay: as above
Summary of the method: as §1

Binder | SPOT peptide array binding signal intensity
VAPPPLPNRQLPNLD | 3.5

target: ScBzz1-D2; assay: as above
Summary of the method: as §1

Binder | SPOT peptide array binding signal intensity
VAPPPLPNRQLPNLD | ≤ 0

target: ScCyk3; assay: as above
Summary of the method: as §1

Binder | SPOT peptide array binding signal intensity
VAPPPLPNRQLPNLD | ≤ 0

target: ScFus1; assay: as above
Summary of the method: as §1

Binder | SPOT peptide array binding signal intensity
VAPPPLPNRQLPNLD | ≤ 0

target: ScHof1; assay: as above
Summary of the method: as §1

Binder | SPOT peptide array binding signal intensity
VAPPPLPNRQLPNLD | 39.2

target: ScHse1; assay: as above
Summary of the method: as §1

Binder | SPOT peptide array binding signal intensity
VAPPPLPNRQLPNLD | 10.5

target: ScLsb1; assay: as above
Summary of the method: as §1

Binder | SPOT peptide array binding signal intensity
VAPPPLPNRQLPNLD | 1610

target: ScLsb2; assay: as above
Summary of the method: as §1

Binder | SPOT peptide array binding signal intensity
VAPPPLPNRQLPNLD | 203

target: ScLsb3; assay: as above
Summary of the method: as §1

Binder | SPOT peptide array binding signal intensity
VAPPPLPNRQLPNLD | 8010

target: ScLsb4; assay: as above
Summary of the method: as §1

Binder | SPOT peptide array binding signal intensity
VAPPPLPNRQLPNLD | 4010

target: ScMyo3; assay: as above
Summary of the method: as §1

Binder | SPOT peptide array binding signal intensity
VAPPPLPNRQLPNLD | 321

target: ScMyo5; assay: as above
Summary of the method: as §1

Binder | SPOT peptide array binding signal intensity
VAPPPLPNRQLPNLD | 208

target: ScNbp2; assay: as above
Summary of the method: as §1

Binder | SPOT peptide array binding signal intensity
VAPPPLPNRQLPNLD | ≤ 0

target: ScPex13; assay: as above
Summary of the method: as §1

Binder | SPOT peptide array binding signal intensity
VAPPPLPNRQLPNLD | 1660

target: ScRvs167; assay: as above
Summary of the method: as §1

Binder | SPOT peptide array binding signal intensity
VAPPPLPNRQLPNLD | 2740

target: ScSho1; assay: as above
Summary of the method: as §1

Binder | SPOT peptide array binding signal intensity
VAPPPLPNRQLPNLD | ≤ 0

target: ScSla1-D1-D2; assay: as above
Summary of the method: as §1

Binder | SPOT peptide array binding signal intensity
VAPPPLPNRQLPNLD | ≤ 0

target: ScSla1-D3; assay: as above
Summary of the method: as §1

Binder | SPOT peptide array binding signal intensity
VAPPPLPNRQLPNLD | ≤ 0

target: SpAbp1-D1; assay: as above
Summary of the method: as §1

Binder | SPOT peptide array binding signal intensity
VAPPPLPNRQLPNLD | 8

target: SpBbc1; assay: as above
Summary of the method: as §1

Binder | SPOT peptide array binding signal intensity
VAPPPLPNRQLPNLD | ≤ 0

target: SpBzz1-D1; assay: as above
Summary of the method: as §1

Binder | SPOT peptide array binding signal intensity
VAPPPLPNRQLPNLD | 176

target: SpBzz1-D2; assay: as above
Summary of the method: as §1

Binder | SPOT peptide array binding signal intensity
VAPPPLPNRQLPNLD | ≤ 0

target: SpCyk3; assay: as above
Summary of the method: as §1

Binder | SPOT peptide array binding signal intensity
VAPPPLPNRQLPNLD | 5

target: SpHof1; assay: as above
Summary of the method: as §1

Binder | SPOT peptide array binding signal intensity
VAPPPLPNRQLPNLD | ≤ 0

target: SpHof1-2; assay: as above
Summary of the method: as §1

Binder | SPOT peptide array binding signal intensity
VAPPPLPNRQLPNLD | 11.5

target: SpHof1-3; assay: as above
Summary of the method: as §1

Binder | SPOT peptide array binding signal intensity
VAPPPLPNRQLPNLD | 31

target: SpHse1; assay: as above
Summary of the method: as §1

Binder | SPOT peptide array binding signal intensity
VAPPPLPNRQLPNLD | 71.5

target: SpLsb1; assay: as above
Summary of the method: as §1

Binder | SPOT peptide array binding signal intensity
VAPPPLPNRQLPNLD | 1020

target: SpLsb4; assay: as above
Summary of the method: as §1

Binder | SPOT peptide array binding signal intensity
VAPPPLPNRQLPNLD | 5980

target: SpMyo1; assay: as above
Summary of the method: as §1

Binder | SPOT peptide array binding signal intensity
VAPPPLPNRQLPNLD | 461

target: SpNbp2; assay: as above
Summary of the method: as §1

Binder | SPOT peptide array binding signal intensity
VAPPPLPNRQLPNLD | ≤ 0

target: SpPex13; assay: as above
Summary of the method: as §1

Binder | SPOT peptide array binding signal intensity
VAPPPLPNRQLPNLD | ≤ 0

target: SpRvs167; assay: as above
Summary of the method: as §1

Binder | SPOT peptide array binding signal intensity
VAPPPLPNRQLPNLD | 3250

target: SpSla1-D1-D2; assay: as above
Summary of the method: as §1

Binder | SPOT peptide array binding signal intensity
VAPPPLPNRQLPNLD | ≤ 0

target: SpSla1-D3; assay: as above
Summary of the method: as §1

Binder | SPOT peptide array binding signal intensity
VAPPPLPNRQLPNLD | ≤ 0
